Measurements taken from PubChem BioAssay (NCI).
The panel holds about 79,000 compounds, 15% with a hit somewhere; the sample as a whole holds those more often. A number with no mark means an inactive call. Active and inactive are the calls of the source. Rule as the data show it: active = growth inhibition above about 70%; inactive = the rest.

Test: NCI Yeast Anticancer Drug Screen. Data for the rad50EPP+ strain (AID 151);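 also: 0% = growth of vehicle-treated control cultures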
Conditions: S. cerevisiae rad50 mutant strain, active compounds read high
Experimental: Growth inhibition of yeast strains with defined genetic alterations is measured as a screen for potential anti-cancer activity. Selected strains with alterations in DNA damage repair or cell cycle control were exposed to compounds and growth inhibition was measured relative to vehicle treated controls. The strain used in this assay is rad50EPP+

| Compound | growth inhibition (at 1.2 µM) [%] | growth inhibition (at 3.7 µM) [%] | growth inhibition (at 11.0 µM) | growth inhibition (at 33.0 µM) | growth inhibition (at 100.0 µM) |
| --- | --- | --- | --- | --- | --- |
| OC(c1ccc(F)cc1)(c1ccc(F)cc1)C1CC1 | -10 | -17 | -35% | -26% | 11% |
| CCC/C(Cl)=N\OC(=O)Nc1cccc(C(F)(F)F)c1 | 27 | 32 | 36% | 35% | 25% |
| CCCCOC(=O)N[C@H]1CCc2cc(OC)c(OC)c(OC)c2-c2ccc(SC)c(=O)cc21 | 1 | -1 | -4% | -6% | -11% |
| C(CCSC1=NCCN1)CSC1=NCCN1 (tested in a mixture with another compound) | 30 | 46 | 78% (active) | 73% (active) | 99% (active) |
| CN(CCc1ccccn1)c1ccc2c(c1)Cc1ccccc1-2 | 29 | 68 | 91% (active) | 89% (active) | 88% (active) |
| CSC1=NNC(SC)=NN1 | -4 | -9 | 0% | 55% | 98% (active) |
| CC(C)(CN1CCCCC1)C(=O)CC(SCCS(=O)(=O)O)c1ccc(Br)cc1 (stereo not given) | -2 | -4 | -4% | 0% | 14% |
| Nc1nc(Cl)c(Cl)c(Cl)n1 | 0 | 34 | 89% (active) | 93% (active) | 99% (active) |
